SMILES strings stand for the structures. “And” between values parts separate entries of the source, which are not always exact repeats. Identical values can stand only once. Inconclusive results are not listed. Some compounds were tested as several samples or in several runs, with calls that do not always agree. The source made the active and inactive calls. Unless noted, the call rests on the fitted dose curve; in most records, active means well fitted curve in the direction sought with a large enough effect in the repeat runs; inconclusive means weak or mixed curves; inactive means no such curve, though single readings can be large; an effect the other way counts as inactive or inconclusive.

A short description of assay [1]: qHTS assay to identify small molecule antagonists of the glucocorticoid receptor (GR) signaling pathway - cell viability counter screen (AID 720693). Further: nearly all actives have a fitted effect of over 55% in size.
Assay [2] is described as follows: qHTS assay for identifying genotoxic compounds that show differential cytotoxicity against isogenic chicken DT40 cell lines with known DNA damage response pathways - wild type cell line (AID 743012). Further: nearly all actives have a fitted effect of over 60% in size. The essentials:
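Wild type DT40, 300 cells/well, ~0.5 h settle at 37 C/5% CO2; compounds in DMSO added by pintool; 40 h at 37 C/5% CO2; CellTiter-Glo, 30 min RT; luminescence.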

Assay [3] in a line: qHTS assay for identifying genotoxic compounds that show differential cytotoxicity against isogenic chicken DT40 cell lines with known DNA damage response pathways - Rev3 mutant cell line (AID 743014). Further: nearly all actives have a fitted effect of over 55% in size. Further: potency means the concentration at half of the fitted maximal effect. A general note: Quantitative high-throughput screening tests each substance at several concentrations.
Assay [4] is described as follows: qHTS assay for identifying genotoxic compounds that show differential cytotoxicity against isogenic chicken DT40 cell lines with known DNA damage response pathways - Rad54/Ku70 mutant cell line (AID 743015). Further: nearly all actives have a fitted effect of over 60% in size.
The nature of assay [5]: qHTS assay to identify small molecule antagonists of the androgen receptor (AR) signaling pathway - cell viability counter screen (AID 743033; further: nearly all actives have a fitted effect of over 45% in size).
The nature of assay [6]: qHTS assay to identify small molecule antagonists of the androgen receptor (AR) signaling pathway using the MDA cell line - cell viability counter screen (AID 743041; further: nearly all actives have a fitted effect of over 45% in size). An outline of the steps:
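Cells were plated at 3,000 per well and left 5 h. Compounds in DMSO were then pinned in, followed by R1881. After 16 h at 37C, CellTiter-Fluor fluorescence gave viability.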

The target of assay [7] is Androgen receptor (Homo sapiens) (UniProt P10275). As to the kind of experiment: qHTS assay to identify small molecule agonists of the androgen receptor (AR) signaling pathway using the MDA cell line (AID 743040; further: nearly all actives have a fitted effect of over 20% in size). The essentials: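 Cells plated, 5 h at 37C/0% CO2; compound or DMSO pinned; 16 h at 37C; ONE-Glo added; luminescence measured after 30 min at room temperature. Reporter line: MDA-kb2 with MMTV-luciferase responsive to AR and GR.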
Sequence of Androgen receptor (Homo sapiens) (P10275 whole entry, looked up): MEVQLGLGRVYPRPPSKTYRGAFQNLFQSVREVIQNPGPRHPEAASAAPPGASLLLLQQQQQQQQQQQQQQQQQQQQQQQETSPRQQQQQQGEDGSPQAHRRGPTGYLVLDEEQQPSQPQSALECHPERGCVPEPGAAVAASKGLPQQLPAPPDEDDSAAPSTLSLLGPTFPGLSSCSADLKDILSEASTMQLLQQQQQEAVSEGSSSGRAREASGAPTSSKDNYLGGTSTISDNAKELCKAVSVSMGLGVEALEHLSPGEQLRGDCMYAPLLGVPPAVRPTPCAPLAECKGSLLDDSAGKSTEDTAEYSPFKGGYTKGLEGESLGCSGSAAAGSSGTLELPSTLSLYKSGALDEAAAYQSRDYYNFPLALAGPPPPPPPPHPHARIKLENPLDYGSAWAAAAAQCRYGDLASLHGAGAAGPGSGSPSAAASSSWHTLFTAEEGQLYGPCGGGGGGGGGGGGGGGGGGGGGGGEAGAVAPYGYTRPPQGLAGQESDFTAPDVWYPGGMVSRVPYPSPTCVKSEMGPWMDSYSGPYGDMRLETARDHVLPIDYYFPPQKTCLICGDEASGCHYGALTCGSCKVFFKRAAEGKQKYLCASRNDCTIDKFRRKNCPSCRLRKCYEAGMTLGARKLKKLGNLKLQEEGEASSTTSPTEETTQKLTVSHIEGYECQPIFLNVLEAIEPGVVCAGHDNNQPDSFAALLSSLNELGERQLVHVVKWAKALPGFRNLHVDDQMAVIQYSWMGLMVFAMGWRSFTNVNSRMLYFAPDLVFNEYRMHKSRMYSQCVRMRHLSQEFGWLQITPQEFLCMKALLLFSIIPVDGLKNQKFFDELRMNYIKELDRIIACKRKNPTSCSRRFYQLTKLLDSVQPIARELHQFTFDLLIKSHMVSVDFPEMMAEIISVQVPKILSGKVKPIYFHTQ

Assay [8] shares this target. Nature of the assay: qHTS assay to identify small molecule antagonists of the androgen receptor (AR) signaling pathway using the MDA cell line (AID 743042; further: nearly all actives have a fitted effect of over 55% in size). The essentials: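 Antagonist mode: compounds plus R1881 agonist added to MDA-kb2 AR-luc cells, incubated 16 h at 37C. Luciferase reporter luminescence quantified, with multiplexed CellTiter-Fluor readout for cell viability.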

Assay [9] has the same target. As to the kind of experiment: qHTS assay to identify small molecule antagonists of the androgen receptor (AR) signaling pathway (AID 743035; active means well fitted inhibition curve with a large enough effect in the signal ratio in the repeat runs, not every such curve was filed as active; the % refers to the signal ratio). The essentials: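 Fluorescence from a beta-lactamase FRET substrate (LiveBLAzer B/G, 2 h, room temperature) measured inhibition of R1881-stimulated signaling in GeneBLAzer AR-UAS-bla HEK293 cells exposed to compound for 16 h at 37C.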

The target is the same in assay [10]. Nature of the assay: qHTS assay to identify small molecule agonists of the androgen receptor (AR) signaling pathway (AID 743036; active means well fitted activation curve with a large enough effect in the signal ratio in the repeat runs, with a control signal flat, not every such curve was filed as active; the % refers to the signal ratio). The essentials:
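Following a 4 h settling period, AR-UAS-bla HEK293 cells were dosed with compounds for 16 h at 37C. A 2 h room-temperature incubation with LiveBLAzer B/G FRET substrate preceded the fluorescence measurement.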

In the case of `O=C(O)CCCCCCCCC(=O)O`, the result in assay [1] and in assay [5] was inactive. For the same compound, the Potency entry in assay [2], in assay [3], in assay [4] and in assay [6] was “inactive” throughout.

Regarding `O=C(O)Cn1c(=O)n(Cc2ccc(Br)cc2F)c(=O)c2ccc(Cl)cc21`, the compound was classed as inactive in [1], in assay [5] and in [8]. Also, the Potency entry in assay [2], in assay [3], in assay [4], in [7] and in assay [6] was “inactive” throughout.

Consider `CN/C(=C\[N+](=O)[O-])NCCSCc1csc(CN(C)C)n1`, for which the outcome in assay [1], in assay [5], in assay [9] and in assay [8] was inactive. Also, the Potency result in assay [2], in [3], in [4], in assay [10], in [7] and in assay [6] was “inactive” each time.

Turning to `CCCOC(=O)c1ccccc1`, the outcome in [1] and in assay [5] was inactive. The Potency entry in assay [2], in assay [3], in assay [4] and in assay [6] was “inactive” each time.

As for `COc1cc(OC)c(C(=O)CCCN2CCCC2)c(OC)c1`, the compound was classed as inactive in [1], in [5], in [9] and in assay [8]. The Potency entry in assay [2], in assay [4], in assay [10], in assay [7] and in assay [6] was “inactive” each time. Besides, the Potency result in assay [3] is “inactive and 21.7 µM (active)”.

Take `CC(C)(Oc1ccc(CCNC(=O)c2ccc(Cl)cc2)cc1)C(=O)O`: the compound was classed as inactive in assay [1] and in [5]. Also, the Potency result in [2], in [3], in [4] and in [6] was “inactive” in each case.

On to `CCNc1ccccc1`, for which the compound was called inactive in assay [1], in [5], in [9] and in assay [8]. The Potency result in [2], in assay [3], in assay [4], in assay [10], in assay [7] and in assay [6] was “inactive” each time.

`CCCCCCCCCCO`: the call in assay [1] and in assay [5] was inactive. For the same compound, the Potency result in assay [2], in assay [3], in [4] and in [6] was “inactive” in each case.

For the compound `CCCCCC(=O)O`, the compound was classed as inactive in [1], in assay [5], in assay [9] and in assay [8]. The Potency entry in assay [2], in [3], in assay [4], in [10], in assay [7] and in [6] was “inactive” throughout.

For `CCNC(=S)NCC`, the call in [1] and in assay [5] was inactive. Moreover, the Potency entry in assay [2], in assay [3], in assay [4] and in [6] was “inactive” throughout.

Consider `O=S(=O)(O)c1ccccc1`, for which the result in assay [1] and in assay [5] was inactive. Moreover, the Potency result in [2], in [3], in assay [4] and in [6] was “inactive” in each case.

Regarding `O=C1C(c2[nH]c3ccccc3c2O)=Nc2ccccc21`, the result in assay [1] and in assay [5] was inactive. Moreover, the Potency entry in [2], in assay [3], in assay [4] and in assay [6] was “inactive” in each case.

As to `COC(=O)c1cccnc1`, the compound was called inactive in [1], in assay [5], in [9] and in assay [8]. Further, the Potency entry in assay [2], in assay [3], in assay [4], in assay [10], in assay [7] and in assay [6] was “inactive” throughout.

In the case of `CCO[Si](CCC#N)(OCC)OCC`, the call in assay [1] and in [5] was inactive. Besides, the Potency entry in [2], in assay [3], in [4] and in assay [6] was “inactive” in each case.

On to `CC(C)CC(=O)CC(C)CC(C)C` (centres undefined), for which the compound was called inactive in assay [1], in assay [5], in [9] and in assay [8]. In addition, the Potency result in assay [2], in [3], in assay [4], in [10], in [7] and in [6] was “inactive” in each case.

On to `O=c1[nH]cnc2[nH]ncc12`, for which the outcome in assay [1] and in assay [5] was inactive. Besides, the Potency result in assay [2], in assay [3], in assay [4] and in assay [6] was “inactive” each time.

With `COc1ccc(C)cc1N`, the result in assay [1], in assay [5], in assay [9] and in assay [8] was inactive. In addition, the Potency entry in assay [2], in [3], in [4], in assay [10], in assay [7] and in [6] was “inactive” each time.

For `CC(=O)CC(C)(C)O`, the compound was classed as inactive in [1], in [5], in assay [9] and in assay [8]. The Potency entry in assay [2], in [3], in assay [4], in [10], in assay [7] and in [6] was “inactive” each time.

Consider `CC1(C)S[C@@H]2[C@H](NC(=O)COc3ccccc3)C(=O)N2[C@H]1C(=O)O`, for which the call in assay [1] and in [5] was inactive. The Potency entry in assay [2], in assay [3], in assay [4] and in assay [6] was “inactive” throughout.

Regarding `Cc1ccc([N+](=O)[O-])cc1S(=O)(=O)O`, the outcome in assay [1], in assay [5], in [9] and in [8] was inactive. Also, the Potency result in assay [2], in [3], in assay [4], in [10], in assay [7] and in assay [6] was “inactive” throughout.

`OCc1ccccc1`: the outcome in assay [1], in assay [5], in [9] and in assay [8] was inactive. For the same compound, the Potency entry in assay [2], in [3], in assay [4], in assay [10], in assay [7] and in [6] was “inactive” each time.

Regarding `C=CC[N+](C)(C)CC=C`, the outcome in assay [1] and in assay [5] was inactive. Also, the Potency entry in assay [2], in [3], in assay [4] and in assay [6] was “inactive” in each case.

On to `CSc1ccc(Cl)cc1`, for which the outcome in [1], in assay [5], in [9] and in assay [8] was inactive. For the same compound, the Potency result in assay [2], in assay [3], in [4], in assay [10], in assay [7] and in assay [6] was “inactive” each time.

Values taken from PubChem BioAssay (Tox21).
